# Hits are enriched below; roughly 7.9% of the tested compounds scored in any of these assays.
# MITF inhib = blocks MITF activity. TRPM1 promoter luciferase, luminescence, 24 h. inhibition, % (concentration not given with the values). hit rate 0.28% among 37,000; in the data active = inhibition above about 85%; inconclusive = no clear call, values can overlap the other calls; inactive = below about 68%;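 note: human melanocyte line stably carrying TRPM1 promoter luciferase reporter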
# Shh pathway inh = Sonic Hedgehog pathway inhibition. Shh-LIGHT2 Gli-luciferase reporter, 30 h. inhibition, % (no concentration beside the values). hit rate 2.1% among 22,000. AID 2313;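 active = mean inhibition across valid replicates above about 65%, limit read from the data; inconclusive = mean under the limit, yet half or more replicates past it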;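 note: pathway switched on by Shh-conditioned medium diluted 1 in 25 in low serum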
# NOMO-1 viab = STK33 inhibitor candidate reducing NOMO-1 cell viability. NOMO-1 AML viability, CellTiter-Glo luminescence, 72 h. inhibition, % (no concentration beside the values). hit rate 7.5% among 37,000. AID 2330; in the data active = inhibition above about 80%; inconclusive = no clear call, values can overlap the other calls
# Active calls of the source: *; ? = inconclusive; . = no result given.
SMILES,MITF inhib,Shh pathway inh,NOMO-1 viab
C[C@@H]1CN([C@@H](C)CO)C(=O)c2cc(NC(=O)CCN3CCOCC3)ccc2O[C@H]1CN(C)C(=O)Nc1cccc2ccccc12,18,-36,9
O=c1c(C(F)(F)F)cccn1CCc1nc(-c2ccccc2)cs1,6,-36,8
Cc1ccc(S(=O)(=O)Nc2ccc3c(c2)C(=O)N([C@H](C)CO)C[C@H](C)[C@@H](CN(C)Cc2ccc4c(c2)OCO4)OCCCC[C@@H](C)O3)cc1,-7,40,46
Cc1cccc2c1N(C)C(=O)C2(O)CC(=O)c1ccco1 (stereo not given),-10,.,84*
C[C@H]1CN([C@@H](C)CO)C(=O)c2cc(NC(=O)Nc3ccc(C(F)(F)F)cc3)ccc2O[C@@H]1CN(C)Cc1ccc2c(c1)OCO2,-12,.,101*
CCN(CC(=O)Nc1ccccc1SC)S(=O)(=O)c1ccc2ccccc2c1,-8,.,9
COc1ccc(NC(=O)Nc2cccc3c2O[C@@H](CN(C)Cc2ccc(C(F)(F)F)cc2)[C@@H](C)CN([C@H](C)CO)C3=O)cc1,9,2,45
C[C@@H]1CCCCO[C@H](CN(C)Cc2ccncc2)[C@@H](C)CN([C@H](C)CO)C(=O)c2cc(NC(=O)CCCCCC(=O)Nc3ccccc3N)ccc2O1,-15,.,14
C[C@@H]1CN([C@@H](C)CO)C(=O)c2cccc(NC(=O)NC3CCCCC3)c2O[C@H]1CN(C)S(C)(=O)=O,3,-13,6
CC(C)(C)C1CCc2c(sc(NC(=O)COc3ccc(Cl)cc3)c2C(N)=O)C1 (stereo not given),-6,.,89*
COc1ccc(C(=O)C(C)Oc2cccc(NC(=O)c3cccc([N+](=O)[O-])c3)c2)cc1 (stereo not given),-3,.,-9
COc1ccc(CN(C)C[C@H]2Oc3ccc(NC(=O)Nc4ccc(F)cc4)cc3C(=O)N([C@@H](C)CO)C[C@H]2C)cc1,-11,7,16
COc1ccc(N(C(=O)c2ccccc2)S(=O)(=O)c2cc(OC)ccc2OC)cc1,70,.,14
Cc1c(CO)c2ccccc2n1Cc1ccccc1C#N,14,.,121*
Cc1cc(C)c2nc(-c3ccccn3)cc(C(=O)NCCc3ccc(S(N)(=O)=O)cc3)c2c1,16,.,27
Cc1ccc(S(=O)(=O)Nc2cccc3c2O[C@@H](CN(C)Cc2ccc(C(=O)Nc4ccccc4N)cc2)[C@H](C)CN([C@@H](C)CO)C3=O)cc1,5,.,?
O=C(CN1C(=O)COc2ccc(Cl)cc21)N1CCCC1,6,15,-7
N#C/C(=C\c1ccncc1)c1ccc(NC(N)=O)cc1,-66,-12,20
COC(=O)c1c(NC(=S)Nc2c(C)nn(Cc3c(F)c(F)c(F)c(F)c3F)c2C)sc(C)c1-c1ccccc1,-2,.,14
S=c1nc(-c2ccccc2)n(-c2ccc(Br)cc2)c2c1CCCC2,3,.,35
Cc1noc(C)c1S(=O)(=O)Nc1ccc2c(c1)C(=O)N([C@H](C)CO)C[C@H](C)[C@H](CN(C)Cc1ccc(C(=O)Nc3ccccc3N)cc1)O2,11,.,108*
CSc1sc(C(=O)Sc2ccccc2)c2c1S(=O)(=O)N(C)c1ccccc1-2,-2,9,121*
Cc1cc(C)cc(OCC(=O)Nc2cc(-c3nc4ccc(C)cc4o3)ccc2C)c1,-30,.,105*
COC(=O)[C@@H]1C[C@@]23C=CC[N+]4([O-])CC[C@@]5(c6ccccc6N[C@@]15C2C)[C@H]34 (stereo not given in full),14,6,17
COc1ccc(S(=O)(=O)Nc2ccc3c(c2)C(=O)N([C@H](C)CO)C[C@@H](C)[C@@H](CN(C)Cc2ccc(Cl)c(Cl)c2)O3)cc1,27,78*,116*
SMILES,MITF inhib,Shh pathway inh,NOMO-1 viab
Cc1cc(Cl)ccc1NC(=O)CSc1nnc(-c2cccs2)n1-c1ccccc1,13,.,50
Cn1c2ccccc2c2c3c(c4c5ccccc5n(CCC#N)c4c21)CNC3=O,12,-101,140*
Cc1ccc(S(=O)(=O)N(C)C[C@@H]2Oc3ccc(NC(=O)CCC(F)(F)F)cc3CC(=O)N([C@H](C)CO)C[C@@H]2C)cc1,16,-142,?
COC(=O)CCSc1ncnc2c1sc1nc(N3CCOCC3)c3c(c12)CCCC3,-41,.,4
Cc1cc2nc(Nc3nc4ccccc4c(=O)[nH]3)nc(C)c2cc1C,-10,.,127*
C[C@H](CO)N1C[C@H](C)[C@H](CN(C)Cc2ccccc2)Oc2ccc(NC(=O)Nc3ccc(C(F)(F)F)cc3)cc2C1=O,14,.,91*
COc1cccc(-c2cc(NCc3ccc4c(c3)OCO4)nc(N)n2)c1,-1,?,95*
CCOC(=O)c1c(NC(=O)CCN2CCC(C)CC2)sc2c1CC(C)(C)OC2,-18,.,14
COc1ccc(NC(=O)CSc2ncnc3c2sc2nc(N4CCOCC4)c4c(c23)CC(C)(C)OC4)cc1,-10,.,99*
C[C@H]1CN([C@@H](C)CO)C(=O)Cc2cc(NC(=O)Nc3ccc(C(F)(F)F)cc3)ccc2O[C@H]1CN(C)Cc1ccccc1,39,4,85*
COc1ccc(-c2cc3ccccc3oc2=O)cc1NC(=O)COc1ccc(C(C)(C)C)cc1,-5,.,29
COC(=O)c1ccccc1NC(=O)COc1ccc(Br)cc1C,-38,.,-9
Fc1cccc(Cl)c1CSc1ccccc1C1=NCCCN1,13,-5,15
COc1ccc(CN(C)C[C@@H]2Oc3ccc(NS(=O)(=O)c4ccc(OC)cc4)cc3C(=O)N([C@@H](C)CO)C[C@@H]2C)cc1,1,4,11
C[C@H](CO)N1C[C@H](C)[C@H](CN(C)Cc2ccc(Cl)c(Cl)c2)Oc2ccc(NC(=O)Nc3ccc4c(c3)OCO4)cc2CC1=O,29,-8,94*
COc1cc2cc(C)nc(Cc3cccc4ccccc34)c2cc1OC,18,?,86*
CC1(C)CC[C@]2(C(=O)O[C@@H]3O[C@H](CO)[C@@H](O)[C@H](O)[C@H]3O)CC[C@]3(C)C(=CCC4[C@@]5(C)C[C@@H](O)[C@H](O)[C@@](C)(CO)C5CC[C@]43C)C2C1 (stereo not given in full),-9,1,31
Nc1nonc1-c1ccccc1,-3,-9,15
CCOc1ccc(C(=O)Nc2ccc(NC(=O)c3ccccc3)c(C)c2)cc1Br,-2,96*,58
C[C@@H]1CN([C@@H](C)CO)C(=O)c2cccc(NC(=O)Nc3ccccc3)c2O[C@H]1CN(C)Cc1ccc(C(F)(F)F)cc1,40,74*,88*
COc1ccc(S(=O)(=O)N(C)C[C@@H]2Oc3c(NC(=O)Nc4ccc(C(F)(F)F)cc4)cccc3C(=O)N([C@H](C)CO)C[C@@H]2C)cc1,9,-33,114*
CC(C)NC(=O)Nc1cccc2c1O[C@@H](CN(C)Cc1ccc(Cl)c(Cl)c1)[C@@H](C)CN([C@H](C)CO)C2=O,21,-16,41

# High-throughput results (PubChem)
